Shown are actives, neighbours in structure and some others; about 3.8% of the full set was active somewhere.
DAT uptake mod: changed human dopamine transporter uptake under cocaine IC80; Q01959; 1.3% of 110,000 active; B-score at 10 µM; LLC-PK1 hDAT cells, [14C]-dopamine uptake with cocaine IC80; actives deviate in either direction; AID 449768;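 active means Z score or B-score, a plate-position-corrected score, falls beyond the plate's 99.7% confidence bounds, in either direction; inactive means both scores lie inside the 99.7% bounds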
Target sequence (Q01959 whole entry, looked up): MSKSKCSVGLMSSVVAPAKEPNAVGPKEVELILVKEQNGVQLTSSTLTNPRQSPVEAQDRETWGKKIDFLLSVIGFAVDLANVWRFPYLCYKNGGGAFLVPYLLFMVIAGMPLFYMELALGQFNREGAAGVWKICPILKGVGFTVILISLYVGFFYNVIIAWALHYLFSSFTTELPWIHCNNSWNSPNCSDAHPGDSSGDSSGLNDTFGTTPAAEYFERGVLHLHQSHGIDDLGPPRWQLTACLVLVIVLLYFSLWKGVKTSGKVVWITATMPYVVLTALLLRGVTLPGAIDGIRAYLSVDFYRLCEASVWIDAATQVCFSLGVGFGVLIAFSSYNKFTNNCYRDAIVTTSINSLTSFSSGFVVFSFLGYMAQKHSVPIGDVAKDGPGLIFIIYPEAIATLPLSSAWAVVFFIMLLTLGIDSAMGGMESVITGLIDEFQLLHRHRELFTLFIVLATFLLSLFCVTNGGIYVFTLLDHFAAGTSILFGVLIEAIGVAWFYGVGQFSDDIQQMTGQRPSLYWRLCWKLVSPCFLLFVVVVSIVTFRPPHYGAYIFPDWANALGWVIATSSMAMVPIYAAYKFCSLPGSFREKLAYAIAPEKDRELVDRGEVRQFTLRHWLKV
ERb SRC1 inh: blocks coactivator binding to human estrogen receptor beta; TR-FRET ER-beta LBD / SRC1-Cy5 peptide binding; receptor agonist-loaded with 1 µM estradiol; 1.3% of 86,000 active; Q92731; inhibition, % at 25.6 µM;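 active means compounds whose percent inhibition of the receptor-coactivator binding signal exceeds about 50% in the single-dose screen, limit read from the data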
ERa SRC1 inh: ER-alpha (human) coactivator binding inhibition | TR-FRET ER-alpha LBD / SRC-1 peptide, estradiol-bound | inhibition, % at 25.6 µM | 1.7% of 86,000 active | AID 629; in the data active means inhibition above about 50%
MT1-MMP txn act: MT1-MMP promoter transcription activation; HT1080 MT1-MMP promoter luciferase reporter, luminescence, overnight; stronger effect = higher value; activation factor at 10 µM; 0.16% of 86,000 active; AID 750;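 active means activation factor of at least 2 for MT1-MMP transcription at 10 µM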
ERa coact pot: ER-alpha (human) coactivator binding potentiation. TR-FRET ERalpha-LBD/SRC-Cy5 coactivator binding, 2 h; 100 = basal binding, no effect. P03372. 1.3% of 86,000 active. AID 639. coactivator binding (% of control), % at 25.6 µM; in the data active means activity above about 200%;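 further: binding measured in presence of low estradiol as agonist stimulus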
Numbers stand for hits; – = inactive; · = no result shown; [ ] = dose if it differs, or a comment.

SMILES	DAT uptake mod	ERb SRC1 inh	ERa SRC1 inh	MT1-MMP txn act	ERa coact pot
Cc1cc(NC(=O)c2ccccc2F)n(-c2nc3ccccc3[nH]2)n1	–	52[fluorescence artefact?]	53[fluorescence artefact?]	–	–
O=C(c1ccc(-c2ccccc2Cl)s1)N1CCOCC1	–	·	·	·	·
COC(=O)CCCC1=CC2=CC(=O)C(C)(OC(=O)c3cccs3)C(=O)C2=CN1C1CC1 (stereo not drawn)	–	·	·	·	·
Nc1nc(Nc2ccccc2Br)nc(C(F)(F)F)n1	–	–	–	–	–
O=C(c1ccc([N+](=O)[O-])cc1)N(Cc1ccc(Cl)cc1Cl)N1C(=O)CCCC1=O	–	–	–	–	–
CCc1ccc(C2(O)CC(C(F)(F)F)=NN2C(=O)Cc2ccc([N+](=O)[O-])cc2)cc1 (stereo not drawn)	–	–	–	2	–
O=C(Cn1cnc2c(oc3ccccc32)c1=O)c1ccccc1	–	–	–	–	266[fluorescence artefact?]
O=C(Nc1nnc(-c2ccc3c(c2)CCCC3)o1)c1ccccc1	–	–	–	·	–
CC1(C)NC(C)(C)c2nonc2/C1=N\O	2.8	–	–	–	–
CN1C[C@@H]2C(c3ccc(C(F)(F)F)cc3)C3(c4cccnc4)CC2(C3)[C@H]1c1ccccc1 (stereo partly drawn)	–	·	·	–	·
CC(NC(=O)Nn1cnnc1)(C(F)(F)F)C(F)(F)F	–	–	–	–	–
O=C(Cn1nc(Cl)nc1Cl)c1cc2ccccc2oc1=O	–	–	55[fluorescence artefact?]	–	–
O=S(=O)(NCCCN1CCN(c2ccccc2F)CC1)c1cccc2cccnc12	–	–	–	–	–
Cc1ccc2[nH]c3c(=O)n(CCC4=CCCCC4)cnc3c2c1	–	–	–	–	335.2[fluorescence artefact?]
COC(=O)c1ccc(C(NC(=O)OCc2ccccc2)/C(C)=C/[C@@H](C)C(=O)Nc2ccc(OC)cc2)cc1 (stereo partly drawn)	·	·	·	–	·
Cc1ccc(S(=O)(=O)Cc2ccc(C(=O)N3CCN(Cc4ccccc4)CC3)o2)cc1	·	58.2	60.7[fluorescence artefact?]	–	–
COc1ccc(-c2[nH]c(-c3ccc(F)cc3)nc2SCC(=O)NC2CCCC2)cc1	–	·	·	·	·
Cc1ccc2c(c1)[nH]c1c(=O)n(CCC3=CCCCC3)cnc12	–	·	·	·	·
Cc1nnc2sc(-c3ccc(NC(=O)c4ccc(-c5ccc(Br)cc5)o4)cc3)nn12	·	–	69	–	–
O=C(CN(CC1CCCO1)C(=O)CNS(=O)(=O)c1ccc(Cl)cc1)NCC1CCCO1 (stereo not drawn)	–	–	–	–	–
NC(=O)CC(NC(=O)Cc1ccc(Br)cc1)c1ccc(NCc2ccc(F)cc2)c([N+](=O)[O-])c1 (stereo not drawn)	–	·	·	·	·
O=C(CN1CCCC1)N1CCCc2c1c(=O)oc1ccc(OCc3ccccc3)cc21	2.2	·	·	–	·
CCc1ccc(S(=O)(=O)c2n[nH]n3c2nc(=O)c2ccccc23)cc1	–	–	–	–	560[fluorescence artefact?]
CCn1c2ccccc2c2nnc(SCc3cc(=O)n4ccsc4n3)nc21	·	–	–	–	–
O=C(Nc1c(Cl)cc(Cl)cc1C(=O)NCCN1CCOCC1)c1ccc(Cl)cc1Cl	–	–	–	–	–
SMILES	DAT uptake mod	ERb SRC1 inh	ERa SRC1 inh	MT1-MMP txn act	ERa coact pot
COc1ccc(C2=Nn3c(nnc3-c3ccccc3OC)SC2)cc1OC	–	·	·	–	·
CCOC(=O)C(C)c1nc2ccccc2[nH]c1=O (stereo not drawn)	–	–	–	–	–
Cc1cccc(S(=O)(=O)c2c(N)n(/N=C/c3cccnc3)c3nc4ccccc4nc23)c1	3.2	–	–	–	–
CCOCc1cc(C)[nH]c(=O)c1C#N	·	–	–	–	–
Cc1cc2ccccc2c(=O)n1CC(=O)NCC(=O)N(C)Cc1ccccc1	-7.8	–	–	–	–
CC1(c2nnc(-c3ccncc3)o2)CC(c2ccc(F)cc2)=NO1 (stereo not drawn)	-2.3	·	·	·	·
CCCCn1c(/N=C/c2cc(OC)ccc2O)nc2ccccc21	2.7	–	–	–	–
COc1ccc(Nc2ncnc3c2cnn3Cc2ccccc2)cc1	3.2	–	–	–	–
O=C(CSC1=NCCS1)N1CCN(c2ccc(Cl)cc2)CC1	2.65	–	–	–	–
CCOC(=O)C1=C(N)n2c(s/c(=C\c3cccnc3)c2=O)=C(C#N)C1c1cccnc1 (stereo not drawn)	·	–	52[fluorescence artefact?]	–	–
Cc1ccc2oc(-c3ccc(NC(=O)CC(C)C)cc3)nc2c1	–	–	–	–	225[fluorescence artefact?]
CC(=O)N1CC=CC1(CC(C)C)C(=O)NCc1ccc(C)o1 (stereo not drawn)	·	·	·	–	·
CCOC(=O)N1CCC(Nc2c(-c3ccccc3)c(=O)c2=O)CC1	–	–	–	–	–
CCOC(=O)C1=C(C)N(CCCC(=O)O)C(=O)NC1c1ccccc1OC(=O)c1cccc(I)c1 (stereo not drawn)	·	·	·	–	·
CC1CCN(c2ccc(/C=N/n3nnnc3N)cc2[N+](=O)[O-])CC1	–	·	·	·	·
COc1ccc(-c2nnc3n2N=C(c2cccc(Br)c2)CS3)cc1OC	–	–	–	–	233
CCCC(=O)Nc1ccc(-c2nc3cc(C)c(C)cc3o2)cc1	–	–	69[fluorescence artefact?]	–	–
CCOC(=O)C1=C(C)S/C(=C\N(C)C)C1=O	–	73[fluorescence artefact?]	54	–	–
Cc1ccc(S(=O)(=O)Cc2ccc(C(=O)N3CCc4ccccc4C3)o2)cc1	–	76.4	78.5[fluorescence artefact?]	·	–
COc1ccc(OC)c(-n2c(SCC(=O)N3CCc4ccccc43)nc3c(c2=O)SCC3)c1	3.16	–	–	–	–
C#CCCCC(=O)Nc1ccccc1	·	·	·	–	·
CCc1cc2cc(C(=O)N3CCN(Cc4ccccc4)CC3)sc2s1	2.6	–	–	–	–
O=C(Nc1ccc(N2CCCC2)cc1)C(c1ccccc1)c1ccccc1	–	–	60	–	–
COc1cc(CCCN2C(=S)NC[C@@H]2Cc2ccccc2)cc(OC)c1OC	3	·	·	·	·
O=C(CSc1ncn[nH]1)N1CCN(S(=O)(=O)c2ccccc2)CC1	–	–	–	–	–
SMILES	DAT uptake mod	ERb SRC1 inh	ERa SRC1 inh	MT1-MMP txn act	ERa coact pot
Cc1ccc(C2NC(=O)c3c(sc4c3CCN(C)C4)N2)o1 (stereo not drawn)	–	–	–	–	–
COc1cc2c(c(OC)c1OC)-c1c(cc(OC)c(OC)c1OC)C[C@](C)(O)[C@@H](C)C2	–	·	·	·	·
COc1ccc2nc(C3CCCCC3)c3c(c2c1)CCC3	–	·	·	·	·
CCOC(=O)c1c2n(c3c(NCc4ccccc4)ncnc13)CCCC2	2.26	–	–	–	–
N#CC1=C(N)SC(N)=C(C#N)C1CCC1CCCCC1	–	–	–	–	242
COC(=O)c1ccc(C(=O)OC)c(NC(=O)COC(=O)C2CC2C)c1 (stereo not drawn)	–	·	·	·	·
CCOc1ccc(Nc2ncnc3c2cnn3Cc2ccccc2)cc1	–	–	–	–	–
CCn1c2ccccc2c2cc(C3C(C#N)=C(C)NC(C)=C3C#N)ccc21	–	–	–	–	214.6

Compound activity (PubChem)
